About 8,800 targets were measured; listed, in parts, are those with a hit and a random draw of the rest. About 0.5% of all pairs of compound and target were hits.
Key:
Test in all cases: log2 fold change, soluble protein after heating vs DMSO (PISA); higher = thermal stabilisation; K562 lysate, 10 uM; active = over 0.2 and 3.5 SD of the protein, either way, in both replicates (recomputed)
[1] = compound: CS(=O)(=O)CCNCc1ccc(-c2ccc3ncnc(Nc4ccc(OCc5cccc(F)c5)c(Cl)c4)c3c2)o1 [lapatinib]
Method in brief: (§1)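 Soluble protein was defined as the supernatant remaining after 21,000xg for 90 min, following pooling of heated aliquots and adjustment to 0.5% NP-40 at 4°C. Before that, crude K562 extract at 1 mg/mL protein in PBS pH 7.4 with 1 mM MgCl2 was treated with 10 μM compound for 30 min and heated for 3 min across 48°C-58°C. Quantification used TMTpro 16plex LC-MS/MS with channel sums equalised, and values are log-two fold changes in thermal stability relative to solvent controls from duplicates.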

[2] = compound: C[C@@H](Oc1cc(-c2cnn(C3CCNCC3)c2)cnc1N)c1c(Cl)ccc(F)c1Cl [crizotinib]
Method in brief: as §1

[3] = compound: C[C@H](C1=CC=C(C=C1)C(=O)NC2=C3C=CNC3=NC=C2)N
Method in brief: as §1

[4] = compound: C[C@H](Nc1ncnc2nc[nH]c12)c1cc2cccc(Cl)c2c(=O)n1-c1ccccc1 [duvelisib]
Method in brief: as §1

[5] = compound: Cc1cc(Nc2cc(CN3CCOCC3)c3nc(C)c(Cc4ccc(Cl)cc4F)n3n2)n[nH]1 [gandotinib]
Method in brief: as §1

[6] = compound: Cc1ccc(-n2nc(C(C)(C)C)cc2NC(=O)Nc2ccc(OCCN3CCOCC3)c3ccccc23)cc1 [doramapimod]
Method in brief: as §1

[7] = compound: Cc1cccc(CC(=O)N2CCc3c2ccc(-c2cn(C)c4ncnc(N)c24)c3F)n1
Method in brief: as §1

[8] = compound: Cc1cn(-c2cc(NC(=O)c3ccc(C)c(Nc4nccc(-c5cccnc5)n4)c3)cc(C(F)(F)F)c2)cn1 [nilotinib]
Method in brief: as §1

[9] = compound: Cc1nc(Nc2n[nH]c3c2CN(C(=O)N[C@H](CN(C)C)c2ccccc2)C3(C)C)c2sccc2n1
Method in brief: as §1

[10] = compound: Cc1nc(Nc2ncc(C(=O)Nc3c(C)cccc3Cl)s2)cc(N2CCN(CCO)CC2)n1 [dasatinib]
Method in brief: as §1

[11] = compound: Cc1ncc(-c2ccnc(Nc3ccc(S(C)(=O)=O)cc3)n2)n1C(C)C
Method in brief: as §1

[12] = compound: Cn1cc(-c2ccc3c(c2)CCN3C(=O)Cc2cccc(C(F)(F)F)c2)c2c(N)ncnc21
Method in brief: as §1

[13] = compound: Cn1cc(CNCC2CCN(c3ncc(C(=O)NO)cn3)CC2)c2ccccc21 [quisinostat]
Method in brief: as §1

[14] = compound: Cn1cncc1[C@@](N)(c1ccc(Cl)cc1)c1ccc2c(c1)c(-c1cccc(Cl)c1)cc(=O)n2C [tipifarnib]
Method in brief: as §1

[15] = compound: NC(=O)Nc1cc(-c2cccc(F)c2)sc1C(=O)N[C@H]1CCCNC1
Method in brief: as §1

[16] = compound: NC(=O)c1cnc(N[C@@H]2CCCC[C@@H]2N)nc1Nc1cccc(-n2nccn2)c1
Method in brief: as §1

[17] = compound: NC1(c2ccc(-c3nc4ccn5c(=O)[nH]nc5c4cc3-c3ccccc3)cc2)CCC1
Method in brief: as §1

[18] = compound: Cc1cc(Nc2cc(N3CCN(C)CC3)nc(Sc3ccc(NC(=O)C4CC4)cc3)n2)n[nH]1 [tozasertib]
Method in brief: as §1

[19] = compound: CS(=O)(=O)N1CCN(Cc2cc3nc(-c4cccc5[nH]ncc45)nc(N4CCOCC4)c3s2)CC1 [pictilisib]
Method in brief: as §1

[20] = compound: Cc1ccc(NC(=O)c2ccc(CN3CC[C@H](N(C)C)C3)c(C(F)(F)F)c2)cc1Nc1nccc(-c2cncnc2)n1 [bafetinib]
Method in brief: as §1

Measured: log2 fold change

ZBTB40 (UniProt Q9NUA8)
inactive: [1] 0.022 | [2] 0.036 | [3] -0.249 | [4] 0.018 | [5] 0.219 | [6] -0.02 | [7] 0.004 | [8] -0.076 | [9] 0.29 | [10] -0.024 | [11] 0.086 | [12] -0.051 | [13] -0.01 | [14] 0.078 | [15] -0.018 | [16] 0.004 | [17] 0.058

YBEY (UniProt P58557)
UniProt P58557, sequence (P58557 whole entry, looked up): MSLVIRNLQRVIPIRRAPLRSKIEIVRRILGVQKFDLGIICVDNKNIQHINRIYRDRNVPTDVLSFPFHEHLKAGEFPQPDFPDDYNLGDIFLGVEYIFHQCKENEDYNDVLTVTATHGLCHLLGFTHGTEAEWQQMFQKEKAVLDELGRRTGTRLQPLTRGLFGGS
inactive: [4] 0.049 | [18] 0.035 | [10] 0.067 | [12] -0.083 | [17] 0.044

ULK3 isoform 4 (UniProt Q6PHR2)
UniProt Q6PHR2, sequence (Q6PHR2 whole entry, looked up): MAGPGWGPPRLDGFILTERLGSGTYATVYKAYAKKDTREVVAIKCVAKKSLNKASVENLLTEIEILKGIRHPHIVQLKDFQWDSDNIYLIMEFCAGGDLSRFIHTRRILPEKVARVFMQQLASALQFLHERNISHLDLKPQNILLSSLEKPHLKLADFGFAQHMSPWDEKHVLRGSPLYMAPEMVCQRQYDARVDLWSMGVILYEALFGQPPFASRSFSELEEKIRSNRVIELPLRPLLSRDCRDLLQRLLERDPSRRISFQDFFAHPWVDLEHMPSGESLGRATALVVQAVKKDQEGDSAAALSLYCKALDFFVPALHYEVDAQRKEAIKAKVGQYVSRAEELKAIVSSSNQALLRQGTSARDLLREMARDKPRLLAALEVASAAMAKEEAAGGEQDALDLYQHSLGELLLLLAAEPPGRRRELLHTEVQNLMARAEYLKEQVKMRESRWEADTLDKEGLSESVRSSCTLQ
inactive: [1] 0.059 | [19] -0.008 | [2] -0.088 | [3] 0.113 | [4] 0.065 | [5] -0.08 | [18] 0.059 | [6] -0.15 | [20] 0.041 | [7] 0.354 | [10] 0.035 | [12] -0.181 | [13] -0.11 | [15] 0.296 | [16] 0.133 | [17] -0.157

ZNF845 (UniProt Q96IR2)
inactive: [1] 0.012 | [19] -0.013 | [2] 0.018 | [3] -0.069 | [4] -0.023 | [5] 0.015 | [6] 0.16 | [20] -0.031 | [7] 0.017 | [8] 0 | [9] 0.087 | [10] -0.038 | [11] -0.053 | [12] 0.021 | [13] -0.033 | [14] -0.006 | [15] 0.122 | [16] 0.016 | [17] 0.163

VHL (UniProt P40337)
inactive: [19] -0.003 | [2] 0.017 | [4] 0.148 | [5] -0.08 | [18] 0 | [6] -0.011 | [20] 0.092 | [7] -0.021 | [8] -0.01 | [9] 0.04 | [10] 0 | [11] -0.056 | [12] 0.079 | [13] -0.056 | [14] 0.022 | [15] 0.077 | [17] 0.04
active: [3] -0.538

ZKSCAN8 (UniProt Q15776)
inactive: [1] 0.08 | [2] -0.151 | [4] 0.068 | [18] -0.014 | [6] 0.082 | [8] 0.05 | [9] 0.015 | [10] -0.096 | [11] -0.03 | [12] 0.026 | [13] -0.134 | [14] 0.101 | [15] 0.005 | [16] -0.029 | [17] -0.064

ZYG11A (UniProt Q6WRX3)
inactive: [1] -0.301 | [19] 0.031 | [3] -0.306 | [5] 0.192 | [20] -0.378 | [7] 0.323 | [8] 0.151 | [9] -0.077 | [11] -0.227 | [14] -0.124 | [16] 0.085 | [17] -0.068

ZSCAN21 (UniProt Q9Y5A6)
UniProt Q9Y5A6, sequence (Q9Y5A6 whole entry, looked up): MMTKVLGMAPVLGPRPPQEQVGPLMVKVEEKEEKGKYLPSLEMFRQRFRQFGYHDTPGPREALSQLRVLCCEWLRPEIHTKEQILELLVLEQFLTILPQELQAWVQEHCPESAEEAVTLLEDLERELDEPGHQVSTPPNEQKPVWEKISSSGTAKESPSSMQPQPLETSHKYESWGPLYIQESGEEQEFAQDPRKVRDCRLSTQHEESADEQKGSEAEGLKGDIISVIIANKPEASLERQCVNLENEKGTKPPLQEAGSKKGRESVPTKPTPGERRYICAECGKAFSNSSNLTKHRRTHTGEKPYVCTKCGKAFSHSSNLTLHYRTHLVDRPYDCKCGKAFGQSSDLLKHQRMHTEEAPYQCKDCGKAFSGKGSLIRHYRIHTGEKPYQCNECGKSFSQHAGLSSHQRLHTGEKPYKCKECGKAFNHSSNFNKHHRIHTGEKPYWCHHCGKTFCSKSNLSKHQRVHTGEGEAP
inactive: [3] -0.131 | [5] -0.108 | [18] -0.001 | [7] 0.068

WEE1 (UniProt P30291)
active: [10] 0.397
inactive: [1] -0.034 | [19] -0.047 | [2] -0.141 | [4] 0.033 | [18] 0.011 | [6] 0.183 | [20] 0.068 | [8] -0.002 | [9] 0.001 | [11] -0.033 | [12] -0.002 | [13] -0.069 | [14] -0.007 | [15] 0.223 | [16] -0.106 | [17] -0.044

ZDHHC17 (UniProt Q8IUH5)
active: [3] -0.778
inactive: [1] 0.042 | [2] 0.098 | [4] -0.301 | [5] 0.037 | [18] -0.025 | [6] 0.11 | [7] 0.17 | [8] -0.164 | [9] 0.039 | [10] -0.096 | [11] -0.115 | [12] -0.028 | [13] 0.045 | [14] 0.118 | [15] -0.118 | [16] -0.047

ZNF318 (UniProt Q5VUA4)
inactive: [1] 0.031 | [19] 0.059 | [2] 0.023 | [3] -0.008 | [4] 0.046 | [5] -0.021 | [18] -0.019 | [6] -0.01 | [20] -0.086 | [7] 0.112 | [8] 0.043 | [9] -0.05 | [10] -0.104 | [11] -0.034 | [12] -0.002 | [13] 0.088 | [14] -0.065 | [15] -0.004 | [16] -0.078 | [17] -0.028

UTRN isoform 2 (UniProt P46939)
inactive: [19] 0.01 | [3] -0.009 | [5] 0.04 | [18] -0.077 | [20] -0.175 | [7] -0.018 | [17] 0.21

VPS72 (UniProt Q15906)
inactive: [1] 0.025 | [2] 0.005 | [3] -0.099 | [4] 0.001 | [5] 0.031 | [18] 0.059 | [6] -0.023 | [7] 0.136 | [8] 0.029 | [9] 0.032 | [10] -0.054 | [11] 0.05 | [12] 0.073 | [13] 0.005 | [14] 0.088 | [15] 0.05 | [16] -0.03 | [17] -0.036

VASN (UniProt Q6EMK4)
inactive: [4] -0.119 | [18] 0.08 | [10] 0.081 | [12] 0.027 | [17] -0.059

UNC13A (UniProt Q9UPW8)
inactive: [3] -1.52 | [5] 0.331 | [7] 0.481 | [8] 0.114 | [9] 0.046 | [11] 0.165 | [14] 0.064 | [17] -0.048

WIPI2 isoform 6 (UniProt Q9Y4P8)
inactive: [19] -0.102 | [3] 0.025 | [5] 0.181 | [20] -0.013 | [7] -0.089

ZNF593 (UniProt O00488)
inactive: [1] -0.114 | [19] 0.078 | [2] 0.113 | [3] -0.087 | [4] 0.089 | [5] 0.016 | [18] 0.047 | [6] 0.033 | [20] 0.059 | [7] 0.045 | [10] 0.125 | [12] -0.042 | [13] 0.02 | [15] 0.063 | [16] 0.295 | [17] 0.03

URGCP (UniProt Q8TCY9)
UniProt Q8TCY9, sequence (Q8TCY9 whole entry, looked up): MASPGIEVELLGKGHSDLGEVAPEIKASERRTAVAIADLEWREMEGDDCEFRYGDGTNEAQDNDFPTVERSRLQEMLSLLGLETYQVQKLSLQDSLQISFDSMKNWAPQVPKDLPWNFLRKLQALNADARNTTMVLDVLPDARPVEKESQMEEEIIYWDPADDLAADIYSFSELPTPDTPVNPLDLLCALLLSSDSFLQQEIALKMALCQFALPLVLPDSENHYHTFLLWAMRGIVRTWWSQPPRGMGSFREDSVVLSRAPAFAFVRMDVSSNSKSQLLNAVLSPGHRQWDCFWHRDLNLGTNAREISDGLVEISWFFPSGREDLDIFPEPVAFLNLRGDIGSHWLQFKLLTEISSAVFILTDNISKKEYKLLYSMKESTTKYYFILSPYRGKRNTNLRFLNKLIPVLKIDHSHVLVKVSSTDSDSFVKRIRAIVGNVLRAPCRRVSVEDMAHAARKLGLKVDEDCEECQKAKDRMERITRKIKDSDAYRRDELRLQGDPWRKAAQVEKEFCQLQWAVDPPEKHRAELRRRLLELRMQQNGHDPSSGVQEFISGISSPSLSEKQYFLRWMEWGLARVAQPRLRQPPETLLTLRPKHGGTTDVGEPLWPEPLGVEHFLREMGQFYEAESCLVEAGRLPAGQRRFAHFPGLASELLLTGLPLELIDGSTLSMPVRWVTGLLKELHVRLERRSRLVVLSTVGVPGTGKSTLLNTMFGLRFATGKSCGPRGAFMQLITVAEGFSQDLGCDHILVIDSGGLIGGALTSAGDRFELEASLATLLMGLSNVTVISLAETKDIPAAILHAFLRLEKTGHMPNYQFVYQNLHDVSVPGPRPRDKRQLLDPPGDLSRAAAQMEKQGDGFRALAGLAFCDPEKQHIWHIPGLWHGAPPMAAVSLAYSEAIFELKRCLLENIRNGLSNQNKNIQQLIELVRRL
inactive: [19] -0.025 | [4] 0.158 | [20] -0.137 | [8] 0.028 | [9] 0.079 | [10] -0.204 | [11] -0.04 | [12] -0.145 | [14] -0.008

WAC isoform 5 (UniProt Q9BTA9)
UniProt Q9BTA9, sequence (Q9BTA9 whole entry, looked up): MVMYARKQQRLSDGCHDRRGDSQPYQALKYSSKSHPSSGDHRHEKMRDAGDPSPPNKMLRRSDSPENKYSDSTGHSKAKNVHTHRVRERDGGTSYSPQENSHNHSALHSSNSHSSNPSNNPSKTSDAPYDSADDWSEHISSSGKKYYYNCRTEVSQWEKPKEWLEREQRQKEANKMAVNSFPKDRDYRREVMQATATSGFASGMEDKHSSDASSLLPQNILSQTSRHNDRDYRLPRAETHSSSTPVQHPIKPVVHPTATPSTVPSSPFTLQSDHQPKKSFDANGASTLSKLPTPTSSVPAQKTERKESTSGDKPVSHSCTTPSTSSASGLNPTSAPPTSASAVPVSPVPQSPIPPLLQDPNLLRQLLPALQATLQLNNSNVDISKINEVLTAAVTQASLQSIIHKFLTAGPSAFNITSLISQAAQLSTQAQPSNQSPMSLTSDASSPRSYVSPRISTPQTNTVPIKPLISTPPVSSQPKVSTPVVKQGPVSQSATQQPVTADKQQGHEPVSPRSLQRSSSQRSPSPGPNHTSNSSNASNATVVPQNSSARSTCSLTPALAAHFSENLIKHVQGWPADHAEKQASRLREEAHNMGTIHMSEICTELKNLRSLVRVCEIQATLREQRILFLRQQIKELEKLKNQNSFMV
inactive: [4] 0.226 | [10] -0.336 | [12] 0.254 | [17] -0.129

ZSWIM8 isoform 4 (UniProt A7E2V4)
UniProt A7E2V4, sequence (A7E2V4 whole entry, looked up): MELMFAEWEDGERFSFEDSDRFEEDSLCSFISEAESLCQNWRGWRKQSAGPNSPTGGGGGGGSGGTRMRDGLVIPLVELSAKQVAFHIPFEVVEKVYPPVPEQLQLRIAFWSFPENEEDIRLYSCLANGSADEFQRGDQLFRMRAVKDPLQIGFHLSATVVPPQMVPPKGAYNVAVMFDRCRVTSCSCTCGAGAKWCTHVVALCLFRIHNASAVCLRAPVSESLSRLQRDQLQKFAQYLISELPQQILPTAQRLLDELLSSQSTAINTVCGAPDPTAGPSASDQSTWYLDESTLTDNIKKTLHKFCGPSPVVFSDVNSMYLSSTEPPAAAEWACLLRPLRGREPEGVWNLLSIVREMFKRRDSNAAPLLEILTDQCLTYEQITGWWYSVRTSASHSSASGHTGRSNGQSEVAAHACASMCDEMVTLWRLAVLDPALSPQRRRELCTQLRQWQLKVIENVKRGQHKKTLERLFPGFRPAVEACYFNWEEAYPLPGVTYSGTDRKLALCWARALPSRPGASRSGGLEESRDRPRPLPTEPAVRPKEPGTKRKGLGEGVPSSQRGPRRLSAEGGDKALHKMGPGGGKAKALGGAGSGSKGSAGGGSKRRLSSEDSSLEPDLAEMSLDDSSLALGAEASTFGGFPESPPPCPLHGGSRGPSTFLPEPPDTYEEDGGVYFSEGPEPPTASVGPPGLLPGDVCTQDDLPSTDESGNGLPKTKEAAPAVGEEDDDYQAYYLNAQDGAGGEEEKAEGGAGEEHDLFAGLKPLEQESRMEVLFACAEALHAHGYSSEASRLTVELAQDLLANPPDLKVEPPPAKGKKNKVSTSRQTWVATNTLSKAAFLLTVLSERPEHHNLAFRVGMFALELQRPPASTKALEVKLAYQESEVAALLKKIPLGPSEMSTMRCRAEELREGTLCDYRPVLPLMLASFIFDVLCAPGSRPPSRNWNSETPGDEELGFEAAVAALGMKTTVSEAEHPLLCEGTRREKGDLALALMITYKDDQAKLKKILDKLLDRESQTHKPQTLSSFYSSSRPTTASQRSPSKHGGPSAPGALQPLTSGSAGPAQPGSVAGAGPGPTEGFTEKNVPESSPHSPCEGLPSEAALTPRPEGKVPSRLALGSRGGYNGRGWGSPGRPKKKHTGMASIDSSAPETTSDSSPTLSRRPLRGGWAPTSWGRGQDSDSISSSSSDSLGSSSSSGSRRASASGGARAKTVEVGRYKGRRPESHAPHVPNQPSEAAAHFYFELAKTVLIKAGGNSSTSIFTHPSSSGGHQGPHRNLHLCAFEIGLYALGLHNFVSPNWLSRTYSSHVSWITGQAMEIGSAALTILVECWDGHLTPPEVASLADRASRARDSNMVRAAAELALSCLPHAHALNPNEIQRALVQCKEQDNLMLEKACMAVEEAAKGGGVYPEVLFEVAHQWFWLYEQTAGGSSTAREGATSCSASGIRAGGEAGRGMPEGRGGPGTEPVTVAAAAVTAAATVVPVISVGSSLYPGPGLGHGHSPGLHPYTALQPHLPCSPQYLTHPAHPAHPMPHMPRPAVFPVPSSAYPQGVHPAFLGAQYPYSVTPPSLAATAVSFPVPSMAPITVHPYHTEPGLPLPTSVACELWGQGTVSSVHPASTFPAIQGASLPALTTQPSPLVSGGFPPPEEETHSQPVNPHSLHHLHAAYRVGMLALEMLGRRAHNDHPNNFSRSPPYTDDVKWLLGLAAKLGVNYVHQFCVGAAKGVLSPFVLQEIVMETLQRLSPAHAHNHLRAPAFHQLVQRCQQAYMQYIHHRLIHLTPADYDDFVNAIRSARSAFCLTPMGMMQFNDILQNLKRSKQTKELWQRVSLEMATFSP
inactive: [19] -0.253 | [2] 0.027 | [3] -0.027 | [4] -0.145 | [5] -0.153 | [18] 0.169 | [6] -0.084 | [20] -0.257 | [7] 0.205 | [8] -0.009 | [9] 0.129 | [10] 0.085 | [11] 0.07 | [12] 0.042 | [13] -0.051 | [14] -0.065 | [15] 0.067 | [17] -0.112

WSB1 (UniProt Q9Y6I7)
inactive: [3] 0.12 | [4] -0.137 | [7] -0.674 | [10] -0.194 | [12] 0.012
active: [5] -1.11

ZSCAN26 (UniProt Q16670)
inactive: [2] -0.025 | [6] 0.102 | [13] 0.169 | [15] -0.093

UNKL (UniProt E9PDK2)
inactive: [19] -0.113 | [2] -0.078 | [4] 0.184 | [18] -0.039 | [6] 0.07 | [20] -0.041 | [10] -0.216 | [12] 0.006 | [13] 0.015 | [15] 0.045

ZNF652 (UniProt Q9Y2D9)
inactive: [2] -0.007 | [6] 0 | [13] 0 | [15] -0.036

USP22 (UniProt Q9UPT9)
UniProt Q9UPT9, sequence (Q9UPT9 whole entry, looked up): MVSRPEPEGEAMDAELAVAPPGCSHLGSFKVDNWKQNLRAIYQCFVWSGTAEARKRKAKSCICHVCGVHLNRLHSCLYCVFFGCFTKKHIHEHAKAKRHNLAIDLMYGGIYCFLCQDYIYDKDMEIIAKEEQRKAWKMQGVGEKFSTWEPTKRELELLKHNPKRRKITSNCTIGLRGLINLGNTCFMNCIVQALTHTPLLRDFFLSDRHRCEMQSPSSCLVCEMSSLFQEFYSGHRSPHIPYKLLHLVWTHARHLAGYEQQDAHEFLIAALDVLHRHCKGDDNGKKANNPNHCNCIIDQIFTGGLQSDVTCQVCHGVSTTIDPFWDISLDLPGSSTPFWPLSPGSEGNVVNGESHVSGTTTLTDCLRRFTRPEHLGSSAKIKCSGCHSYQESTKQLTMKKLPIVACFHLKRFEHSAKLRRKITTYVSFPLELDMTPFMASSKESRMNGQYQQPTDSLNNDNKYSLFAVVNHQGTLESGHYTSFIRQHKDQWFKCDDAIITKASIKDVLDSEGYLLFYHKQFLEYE
inactive: [19] 0.001 | [2] -0.072 | [3] 0.004 | [4] -0.006 | [5] -0.148 | [18] 0.036 | [6] -0.029 | [20] -0.032 | [7] 0.019 | [8] -0.032 | [9] 0.002 | [10] 0.022 | [11] 0.037 | [12] 0.028 | [13] -0.065 | [14] -0.028 | [15] 0.004 | [17] -0.012

XPOT (UniProt F5GYW6)
inactive: [1] -0.115 | [16] -0.192

From the supplement of paper PMC10849652
